Assay results as given in PubChem BioAssay AID449762 (Southern Research Specialized Biocontainment Screening …, 2010).
Among all 330,000 compounds or so, about 1,900 (0.58%) were called active. Roughly 4% stayed inconclusive and do not appear here. Only a sample is shown. Measured potencies and affinities stand elsewhere. A number with no mark means an inactive call. Rule as the data show it: inconclusive = inhibition above about 70% without an active follow-up result; inactive = below that.

Test: M. tuberculosis growth inhibition, HTS (AID 449762);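 also: bacterial growth assessed after seven days of incubation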
Details: M. tuberculosis H37Rv growth inhibition, 7H9 media; at 25 µM; hits give high values

Row | SMILES | inhibition [%]
1 | CCOC(=O)c1cc(-c2ccc(N3CCOCC3)cc2)nn1-c1ccccc1C(=O)O | -2.68
2 | CCOC(=O)c1cc(-c2ccc(N3CCOCC3)cc2)nn1-c1ccc(F)cc1F | 30.5
3 | COc1ccccc1N1CCN(c2nnc(-c3ccc(F)cc3)c3ccccc23)CC1 | -0.63
4 | COc1cc(C(=O)N/C(=C\c2cn(S(=O)(=O)N(C)C)c3ccccc23)C(=O)N2CCCC2)cc(OC)c1OC | 7.41
5 | COc1cc(/C=N/n2cc(-c3ccccc3)[nH]c2=S)cc(OC)c1O | -4.41
6 | Cc1ccc(-n2cnc3scc(-c4cccs4)c3c2=O)cc1 | 9.75
7 | O=c1cc(-c2ccccc2)oc2ccccc12 | -7.12
8 | O=c1cc(/C=C/c2ccccc2)oc2c1ccc1ccccc12 | -0.73
9 | CN1CCCN(C(=O)c2cc(-c3ccc(Cl)c(Cl)c3Cl)nc3ccccc23)CC1 | 5.52
10 | CCOCCCNC(=O)C(NC(=O)Cc1cccs1)c1ccc(OC)cc1 (stereo unspecified) | 3.59
11 | CCOC(=O)c1sc(C)c2c(=O)n(CC)nnc12 | -7.87
12 | CCOC(=O)c1sc(C)c2c(=O)n(CCc3ccccc3)nnc12 | -10.6
13 | COC(=O)C1=C(C)N(CCCC(=O)O)C(=O)NC1c1ccc(Br)cc1 (stereo unspecified) | 2.77
14 | COCCn1cc(C(=S)N2CCCCC2)c2ccccc21 | 5.15
15 | CCOc1ccc(NS(=O)(=O)c2ccc(C(=O)NCCN3CCOCC3)cc2)cc1 | -3.65
16 | NC(=S)N/N=C/c1ccc(-c2cc(Cl)cc(Cl)c2)o1 | -4.69
17 | CCNC(=S)N/N=C/c1ccc(-c2ccccc2)o1 | -5.23
18 | CC(=O)N1CCN(C(=O)C(Cc2ccccc2)NC(=O)c2ccccc2)CC1 (stereo unspecified) | -1.96
19 | COc1cc(CSC)nc(-c2ccccc2)n1 | -6.71
20 | CC(=O)N1N=C(c2ccc(Cl)cc2)CC1c1ccc([N+](=O)[O-])cc1 (stereo unspecified) | -2.62
21 | CC1(O)CC(c2ccc(Cl)cc2)=NN1C(=O)c1ccc(Cl)cc1 (stereo unspecified) | 47.7
22 | CC(=O)Nc1ccc(NC(=O)CCn2c(=S)oc3ccccc32)cc1 | 0.4
23 | Cc1cccc(C)c1NC(=S)N(Cc1ccccc1)Cc1cccnc1 | -3.48
24 | O=C(O)[C@@H]1[C@@H]2C[C@@H]2CN1c1ncccc1[N+](=O)[O-] | -3.12
25 | CN1C(=O)N(C)c2ccc(Br)c3cccc1c23 | -5.58
26 | CN1C(=O)N(C)c2cccc3cccc1c23 | 7.44
